Assay [1] deals with Albumin (Bos taurus) (UniProt P02769). Put plainly: compounds binding labelled BSA control protein – biochemical, small-molecule microarray, Alexa647 label, 635/667 nm fluorescence, artefact control for SMM control protein annotation, profiling panel (AID 1118).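 Also: score merges 667 nm emission intensity and signal-to-noise per printed compound spot.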 The note with it: BSA-A647 binding, fluorescence 635 nm, higher = more signal.
Assay [2] can be described thus: probe aXIP binding to arrayed compounds – biochemical, NeuroSMM set, 635/667 nm fluorescence, primary screen (AID 1119).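 Also: probe is the protein aXip251-270 applied at 1 µg/mL to compound-printed slides; binding of probe to printed compounds measured as 667 nm fluorescence plus signal to noise.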 The conditions noted are these: small-molecule microarray, higher = more signal, called active from +8 up or from −8 down.
A short description of assay [3]: probe aNOTCH3 binding on compound microarray – biochemical, small-molecule microarray, 635/667 nm fluorescence, primary screen (AID 1120).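 Also: probe is a biotin-tagged antibody raised against NOTCH3 rather than NOTCH3 protein; score merges spot fluorescence near 667 nm with spot signal to noise.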 The note with it: higher = more signal.
The nature of assay [4]: probe aNOTCH2 binding on compound microarray – biochemical, small-molecule microarray, 635/667 nm fluorescence, primary screen (AID 1121).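 Also: score merges feature fluorescence read at 667 nm with its signal to noise.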 The note with it: higher = more signal.
Assay [5] addresses Carbonic anhydrase 2 (Homo sapiens) (UniProt P00918). Put plainly: compounds binding carbonic anhydrase 2 – biochemical, small-molecule microarray, Alexa647-labelled CAII, profiling panel (AID 1122). The note with it: CAII-A647 binding fluorescence, higher = more signal.
Assay [6] can be described thus: COS7 lysate on small-molecule microarray, probe aHis, 635 nm (AID 1123).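 Also: z-score combines 667nm fluorescence intensity with signal-to-noise per printed compound spot.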 The conditions noted are these: COS7 cell lysate, fluorescence, higher = more signal.
Assay [7] can be described thus: probe aLAP1 signal on lysate-treated microarray – cell lysate, small-molecule microarray, COS7 lysate, primary screen (AID 1124).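 Also: lysate comes from COS7 cells expressing LAP1 and is applied at 0.3 µg/mL; score merges spot fluorescence near 667 nm with signal-to-noise over triplicate slides.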 The conditions noted are these: probe aLAP1, fluorescence, higher = more signal.
The test system of assay [8] is Sam68 (KHDRBS1). Put plainly: compounds binding KHDRBS1 protein – biochemical, small-molecule microarray, 635 nm fluorescence, primary screen (AID 1125).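 Also: score merges 667 nm channel intensity with signal to noise over triplicate slides.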 The conditions noted are these: higher = more signal.
Assay [9] concerns Chordin-like protein 2 (CHRDL2). Put plainly: compounds binding chordin-like 2 – biochemical, small-molecule microarray, 635 nm fluorescence, primary screen (AID 1126).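 Also: printed compound slides probed with Chrdl2 protein at 4 µg/mL for 1 h at 4 C; score merges 667 nm emission intensity with signal to noise over three replicate slides.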 The note with it: fluorescence 635 nm, higher = more signal.
The target of assay [10] is Concanavalin-A (Canavalia ensiformis) (UniProt P02866). Put plainly: compounds binding concanavalin A lectin – biochemical, small-molecule microarray, Alexa647 label, 635 nm, artefact control for SMM control protein annotation, primary screen (AID 1127).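 Also: z combines 667 nm emission intensity with signal-to-noise across three replicate slides.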 The note with it: ConA-A647 binding fluorescence, higher = more signal.
Sequence of Concanavalin-A (Canavalia ensiformis) (P02866 whole entry, looked up): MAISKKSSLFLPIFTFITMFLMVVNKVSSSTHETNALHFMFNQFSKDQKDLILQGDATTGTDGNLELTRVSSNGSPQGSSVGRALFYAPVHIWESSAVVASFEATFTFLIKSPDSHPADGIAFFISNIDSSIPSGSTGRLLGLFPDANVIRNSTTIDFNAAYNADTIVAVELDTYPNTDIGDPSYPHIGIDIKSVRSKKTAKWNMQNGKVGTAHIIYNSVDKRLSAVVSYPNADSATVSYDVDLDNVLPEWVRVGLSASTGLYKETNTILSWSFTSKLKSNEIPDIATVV
Assay [11] is described as follows: compounds binding Alexa647 anti-His antibody – biochemical, small-molecule microarray, 635 nm fluorescence, artefact control for SMM control protein annotation, primary screen (AID 1128).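 Also: score merges feature fluorescence with signal-to-noise for each printed compound spot.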 The note with it: higher = more signal.
Assay [12] has as its system Human papillomavirus type 1a E7 protein (residues 1-88). Put plainly: HPV1a E7 small-molecule binders, primary screen, biochemical, small-molecule microarray, residues 1-88, 635 nm (AID 1129). The conditions noted are these: small-molecule microarray binding, fluorescence 635 nm; higher = more signal.
Assay [13] has as its target Focal adhesion kinase 1 (Homo sapiens) (UniProt Q05397). Put plainly: PTK2 protein binding on printed compound slides – biochemical, small-molecule microarray, 635/667 nm fluorescence, BSA, DTT, primary screen (AID 1130).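 Also: composite of spot emission at 667 nm and signal to noise over triplicate slides.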 The conditions noted are these: 635 nm fluorescence, higher = more signal.
For assay [14], the system named is Fibrinogen (Alexa647-labelled). Put plainly: Alexa647-fibrinogen binding to printed small molecules – biochemical, small-molecule microarray, 635/667 nm fluorescence, artefact control for SMM control-protein annotation, profiling panel (AID 1131).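 Also: z-score merges 667 nm fluorescence with per-spot signal-to-noise over triplicate slides.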 The note with it: fibrinogen-A647 binding fluorescence, higher = more signal.
Assay [15] concerns the target Follistatin (Homo sapiens) (UniProt P19883). Put plainly: FST protein binding to printed compounds – biochemical, small-molecule microarray, 635/667 nm fluorescence, primary screen (AID 1132). The note with it: 635 nm fluorescence, higher = more signal.
The target in assay [16] is Fibroblast growth factor 2 (Homo sapiens) (UniProt P09038). Put plainly: basic fibroblast growth factor binding to printed compounds – biochemical, small-molecule microarray, 635/667 nm fluorescence, primary screen (AID 1133). The note with it: FGF2, fluorescence 635/667, higher = more signal.
Sequence of Fibroblast growth factor 2 (Homo sapiens) (P09038 whole entry, looked up): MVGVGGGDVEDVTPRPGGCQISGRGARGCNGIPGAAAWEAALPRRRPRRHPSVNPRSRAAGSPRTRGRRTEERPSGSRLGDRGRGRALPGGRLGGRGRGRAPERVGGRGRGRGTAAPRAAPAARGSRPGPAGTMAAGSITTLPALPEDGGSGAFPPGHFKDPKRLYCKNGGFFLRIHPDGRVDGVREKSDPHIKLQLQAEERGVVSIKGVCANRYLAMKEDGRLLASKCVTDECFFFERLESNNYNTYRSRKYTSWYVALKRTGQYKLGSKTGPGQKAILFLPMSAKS
Assay [17] is described as follows: JC-1 mitochondrial potential readout, lung cancer cells – cell-based, A549, JC-1 fluorescence, basal, 24 h, 100 nL, profiling panel (AID 1138).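 Also: A549 lung adenocarcinoma cells under basal conditions with no added stimulus; test concentration not given here.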 The conditions noted are these: higher = more signal.
For assay [18], the system named is Lefty1. Put plainly: Lefty1 protein binding to printed compounds – biochemical, small-molecule microarray, 635/667 nm fluorescence, primary screen (AID 1139). The conditions noted are these: fluorescence 635/667, higher = more signal.
The subject of assay [19] is wheat germ agglutinin (Triticum aestivum), Alexa647-labelled. Put plainly: Alexa647-WGA lectin binding to printed small molecules – biochemical, small-molecule microarray, 635/667 nm fluorescence, artefact control for SMM control-protein annotation, profiling panel (AID 1140).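 Also: score merges 667 nm feature emission with signal to noise over triplicate slides.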 The note with it: WGA-A647 binding, 635 nm fluorescence, higher = more signal.
Assay [20] deals with Luciferin 4-monooxygenase (Photinus pyralis) (UniProt P08659). Put plainly: inhibition of purified Photinus pyralis luciferase – biochemical, luminescence, purified enzyme, 2006 set, primary screen (AID 1141).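 Also: cell-free assay with purified firefly luciferase at 100 ng per well in PBS; test concentration not given here.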 The conditions noted are these: purified firefly luciferase, SteadyGlo luminescence, 30 min; higher = more signal, called active from +8 up or from −8 down.
Sequence of Luciferin 4-monooxygenase (Photinus pyralis) (P08659 whole entry, looked up): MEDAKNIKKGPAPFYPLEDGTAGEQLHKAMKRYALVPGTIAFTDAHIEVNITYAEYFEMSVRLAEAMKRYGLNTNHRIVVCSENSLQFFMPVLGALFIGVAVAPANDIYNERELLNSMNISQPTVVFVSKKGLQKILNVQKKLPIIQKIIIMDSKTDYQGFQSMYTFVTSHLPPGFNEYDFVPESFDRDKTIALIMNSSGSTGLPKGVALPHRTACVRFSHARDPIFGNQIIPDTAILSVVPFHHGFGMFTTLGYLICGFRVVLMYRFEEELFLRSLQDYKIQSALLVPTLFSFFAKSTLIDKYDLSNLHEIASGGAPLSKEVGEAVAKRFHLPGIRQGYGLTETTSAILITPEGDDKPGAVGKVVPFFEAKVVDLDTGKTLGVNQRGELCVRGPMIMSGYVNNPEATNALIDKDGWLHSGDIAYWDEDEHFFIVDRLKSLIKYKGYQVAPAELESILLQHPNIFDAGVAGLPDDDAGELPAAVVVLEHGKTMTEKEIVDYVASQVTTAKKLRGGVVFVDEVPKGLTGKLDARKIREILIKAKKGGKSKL

Each structure is given as a SMILES string. The source made the active and inactive calls.

Eight compounds from PubChem BioAssay can be followed below.

Sequence of Follistatin (Homo sapiens) (P19883 whole entry, looked up): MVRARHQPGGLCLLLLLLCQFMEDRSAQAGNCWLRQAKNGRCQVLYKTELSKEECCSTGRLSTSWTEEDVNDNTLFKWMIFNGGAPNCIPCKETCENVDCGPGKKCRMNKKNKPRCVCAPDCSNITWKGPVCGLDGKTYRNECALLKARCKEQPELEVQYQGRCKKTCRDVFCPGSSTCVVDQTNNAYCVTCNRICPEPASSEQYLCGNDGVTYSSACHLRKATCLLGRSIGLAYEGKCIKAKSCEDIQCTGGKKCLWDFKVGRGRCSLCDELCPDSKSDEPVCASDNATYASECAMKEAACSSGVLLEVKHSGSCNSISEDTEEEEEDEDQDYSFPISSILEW
Sequence of Focal adhesion kinase 1 (Homo sapiens) (Q05397 whole entry, looked up): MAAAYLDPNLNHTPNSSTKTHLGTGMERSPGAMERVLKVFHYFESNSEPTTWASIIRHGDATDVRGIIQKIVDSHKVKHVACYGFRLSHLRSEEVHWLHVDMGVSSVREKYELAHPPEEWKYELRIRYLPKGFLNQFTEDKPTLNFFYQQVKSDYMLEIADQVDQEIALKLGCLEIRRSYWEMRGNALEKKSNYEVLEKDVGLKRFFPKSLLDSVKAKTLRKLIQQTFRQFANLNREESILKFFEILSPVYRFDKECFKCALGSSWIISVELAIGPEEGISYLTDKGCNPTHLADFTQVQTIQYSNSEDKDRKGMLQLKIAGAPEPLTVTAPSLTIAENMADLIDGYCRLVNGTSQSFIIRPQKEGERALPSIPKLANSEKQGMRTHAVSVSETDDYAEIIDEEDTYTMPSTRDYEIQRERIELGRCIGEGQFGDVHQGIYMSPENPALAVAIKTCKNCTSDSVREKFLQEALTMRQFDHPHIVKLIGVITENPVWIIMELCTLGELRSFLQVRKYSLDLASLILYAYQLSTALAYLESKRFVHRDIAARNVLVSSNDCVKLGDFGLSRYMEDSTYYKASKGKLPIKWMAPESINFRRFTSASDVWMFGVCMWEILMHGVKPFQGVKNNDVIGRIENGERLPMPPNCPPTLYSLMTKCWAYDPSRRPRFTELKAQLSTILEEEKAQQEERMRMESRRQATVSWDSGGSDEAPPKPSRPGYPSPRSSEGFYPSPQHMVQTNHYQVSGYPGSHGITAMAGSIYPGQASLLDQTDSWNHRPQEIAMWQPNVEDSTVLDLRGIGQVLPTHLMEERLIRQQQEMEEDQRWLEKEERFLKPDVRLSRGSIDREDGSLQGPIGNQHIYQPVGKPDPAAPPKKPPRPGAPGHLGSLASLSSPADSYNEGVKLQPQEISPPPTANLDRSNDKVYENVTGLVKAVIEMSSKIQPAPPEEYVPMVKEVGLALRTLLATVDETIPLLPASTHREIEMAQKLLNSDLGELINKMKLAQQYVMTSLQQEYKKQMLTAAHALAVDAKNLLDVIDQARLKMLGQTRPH
Sequence of Albumin (Bos taurus) (P02769 whole entry, looked up): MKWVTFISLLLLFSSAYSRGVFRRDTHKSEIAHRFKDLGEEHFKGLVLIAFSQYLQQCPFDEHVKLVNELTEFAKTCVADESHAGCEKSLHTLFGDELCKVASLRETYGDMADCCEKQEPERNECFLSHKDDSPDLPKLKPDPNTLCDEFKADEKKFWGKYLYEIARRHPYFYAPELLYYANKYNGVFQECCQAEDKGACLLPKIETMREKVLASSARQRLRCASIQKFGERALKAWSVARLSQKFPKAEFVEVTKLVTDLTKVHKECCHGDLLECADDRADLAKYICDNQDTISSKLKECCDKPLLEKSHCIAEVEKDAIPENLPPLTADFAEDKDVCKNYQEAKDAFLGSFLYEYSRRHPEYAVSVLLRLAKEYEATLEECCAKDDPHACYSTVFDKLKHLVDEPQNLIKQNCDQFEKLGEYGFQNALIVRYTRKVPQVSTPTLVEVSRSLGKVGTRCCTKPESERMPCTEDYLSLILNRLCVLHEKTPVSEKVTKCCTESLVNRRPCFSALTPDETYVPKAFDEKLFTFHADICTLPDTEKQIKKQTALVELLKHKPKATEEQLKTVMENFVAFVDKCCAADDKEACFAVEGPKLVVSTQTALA

Turning to `CCOC(=O)C1=CC[C@@H](c2ccccc2)N(S(=O)(=O)c2ccc(C)cc2)[C@@H]1C#N`, the composite z-score in assay [1] is 0.118; in assay [3], 0.0112; in assay [4], -0.026; in [5], 0.518; in assay [6] it was 1.87; in [7], -0.0567. In addition, the composite z-score in assay [8] was 1.23; in assay [9], -0.315; in [10], 0.855; in assay [11] it was 2.09; in assay [12] it was 1.15; in assay [13], 0.165. For the same compound, the composite z-score was 0.317 in assay [14]; 0.351 in assay [15]; -0.501 in assay [16]; -0.0273 in [18]; 0.72 in [19]. Besides, the composite Z-score in assay [2] is 0.4 (inactive). Further, the values for the z-score in assay [17] and in assay [20] were 0.215 and -0.323 (inactive), respectively.

`CC[C@@H](O[Si](C#C[Si](C(C)C)(C(C)C)C(C)C)(C(C)C)C(C)C)c1cn([C@H](C)c2ccccc2)nn1`: the composite z-score in assay [1] was -0.605; in assay [3], -0.016; in assay [4] it was -0.171; in assay [5], 0.0757; in assay [6], 0.365; in assay [7] it was 0.369. Moreover, the composite z-score in assay [8] amounted to 0.71; in assay [9] it was 0.26; in [10], 0.364; in [11], 0.176; in assay [12] it was 0.57; in [13], 0.0506. For the same compound, the composite z-score in [14] is -0.0116; in assay [15], 0.548; in [16] it was 0.335; in [18] it was 0.573; in assay [19], 0.094. Also, the composite Z-score in assay [2] was 0.515 (inactive). Besides, the z-score was -0.213 in [17] and -0.268 (inactive) in assay [20].

`COC(=O)[C@@]1(Cc2ccc(F)cc2)[C@H]2c3cc(C(=O)N(C)C)n(Cc4ccc(C(F)(F)F)nc4)c3C[C@H]2CN1C(=O)c1ccccc1`: the composite z-score in assay [1] is 0.98; in assay [3], 0.894; in assay [4] it was -0.0531; in assay [5], 0.726; in [6] it was 3.26; in assay [7], 0.311. In addition, the composite z-score in assay [8] is 1.33; in assay [9], 0.214; in [10], 1.1; in [11] it was 1.33; in assay [12], 1.27; in assay [13], 1.61. For the same compound, the composite z-score in assay [14] was 1.02; in assay [15], 1.05; in assay [16], -0.234; in assay [18], 0.853; in assay [19], 0.895. Moreover, the composite Z-score in [2] was -0.387 (inactive). For the same compound, the z-score was 0.453 in assay [17] and 1.57 (inactive) in [20].

Take `CC1(C)OB(/C=C\CC(OC(=O)c2ccncc2)c2ccccc2)OC1(C)C` (stereo not given): the composite z-score is 0.152 in [1]; -0.0345 in [3]; -0.0464 in [4]; 0.918 in assay [5]; 0.677 in [6]; 0.953 in assay [7]. The composite z-score is 0.426 in assay [8]; 0.381 in assay [9]; -0.305 in assay [10]; 1.33 in assay [11]; 0.22 in [12]; -0.113 in [13]. The composite z-score is -0.857 in assay [14]; -0.397 in assay [15]; -1.03 in [16]; -1.2 in assay [18]; -1.28 in assay [19]. In addition, in assay [2], the composite Z-score is 0.142 (inactive). Also, the figures for the z-score in [17] and in [20] were -0.242 and -0.0512 (inactive), respectively.

For the compound `COCCCNC(=O)[C@@]1(Cc2ccccc2I)c2ccccc2C(=O)N(Cc2ccccc2C(F)(F)F)[C@H]1c1ccc(CO)cc1`, the composite z-score is 0.251 in assay [1]; -0.136 in assay [3]; -0.148 in assay [4]; 0.487 in [5]; 1.85 in assay [6]; -0.462 in assay [7]. Also, the composite z-score in [8] was 0.302; in [9], -1.44; in assay [10] it was -0.375; in [11], 0.611; in [12], 0.742; in [13], -0.0483. Further, the composite z-score in [14] was 0.0568; in assay [15], 0.672; in assay [16] it was -0.742; in assay [18], -1.15; in [19] it was -0.107. Besides, the composite Z-score in assay [2] was 0.29 (inactive). For the same compound, the z-score was 0.104 in [17] and 0.636 (inactive) in [20].

As to `Cc1ccc(S[C@]2(C(=O)NC(C)C)CC(=O)N(Cc3ccccc3)[C@@H]2c2ccc(CO)cc2)cc1`, the composite z-score is 0.161 in [1]; -0.333 in assay [3]; -0.0451 in [4]; 0.445 in assay [5]; -0.0367 in assay [6]; -0.915 in assay [7]. The composite z-score was -0.76 in [8]; -1.31 in assay [9]; -1.06 in assay [10]; 0.0893 in assay [11]; -0.161 in [12]; 0.274 in assay [13]. Further, the composite z-score in [14] was -1.36; in [15], -1.15; in [16] it was -1.36; in [18], -1.06; in [19], 0.704. The composite Z-score in assay [2] is 0.339 (inactive). The z-score was 0.649 in assay [17] and 0.262 (inactive) in assay [20].

In the case of `CCOC(=O)C[C@H]1[C@H](OC(=O)c2ccccc2-c2ccccc2)[C@@H](NC(=O)CC(C)C)c2cc(OCCCO)ccc2N1C(=O)c1ccccc1`, the composite z-score is 0.079 in assay [1]; -0.0406 in assay [3]; -0.0698 in assay [4]; 0.742 in assay [5]; 0.429 in assay [6]; -0.161 in assay [7]. The composite z-score in assay [8] is 0.207; in [9] it was 0.389; in assay [10], 0.125; in assay [11] it was -0.229; in [12] it was 0.0447; in assay [13], -0.0647. Besides, the composite z-score in [14] is 0.24; in assay [15], 1.01; in [16], 0.583; in assay [18] it was 1.01; in [19] it was -0.0988. Also, the composite Z-score in assay [2] was 0.305 (inactive). Moreover, the figures for the z-score in assay [17] and in [20] were -0.154 and 0.914 (inactive), respectively.

As to `COCCOC(=O)N1C(=O)[C@@]2(c3cc(C#CCNC(N)=O)ccc31)[C@H](C(N)=O)[C@H]1C(=O)O[C@H](c3ccccc3)[C@H](c3ccccc3)N1[C@@H]2c1ccc(O)cc1`, the composite z-score is -0.153 in [1]; 0.153 in assay [3]; 0.234 in assay [4]; 0.606 in assay [5]; 0.609 in [6]; -0.545 in assay [7]. The composite z-score is -0.148 in assay [8]; 0.267 in assay [9]; -0.267 in assay [10]; 1.78 in assay [11]; -0.767 in assay [12]; -0.284 in assay [13]. Moreover, the composite z-score is -0.424 in [14]; 0.994 in assay [15]; 0.287 in [16]; 0.115 in assay [18]; -0.113 in [19]. Also, in assay [2], the composite Z-score was 0.003 (inactive). The z-score in assay [17] is 0.222; in assay [20], -2.19 (inactive).
